# Assay results: ChEMBL document CHEMBL3988442, “University of Dundee, Small-Polar-MMV Screening Library” (2021)
# In all, about 69,000 compounds went through this assay and about 1,000 (1.4%) showed an effect of 50% or more. The entries come from a sample that favours strong results as a whole.
# System: Leishmania donovani
# Test: Leishmania intramacrophage assay
# Assay type: functional, organism-based
# Set-up: scale not given: in the data most compounds retested in dose-response had high values
structure (smiles),measurement,setting,value
CC(C)CCN(C)Cc1ccccc1-c1nc(C(C)C)cc(=O)[nH]1,Percent Effect,"30.3 µM, […]",41.3%
CNc1cc2c(nn1)CCN(C(=O)c1coc(Br)c1)C2,Percent Effect,30 µM,-2.691%
COCCC1(CO)CCCN(Cc2cc(C(F)(F)F)ccc2F)C1 (stereo not given),Percent Effect,"30.3 µM, […]",0.4261%
O=C(Nc1cccc(CN2CCC(CO)CC2)c1)c1cc(Cl)c[nH]1,Percent Effect,"30.3 µM, […]",28.48%
COCCNC(=O)Cn1cc2c(n1)c(C)nn2C,Percent Effect,"30.3 µM, […]",-28.68%
O=C(NCCSC1CCCC1)c1cc(C2CC2)on1,Percent Effect,"30.3 µM, […]",-5.763%
Cc1ccc2nc(C)cc(C(=O)NCc3csc(N(C)C)n3)c2c1,Percent Effect,"30.3 µM, […]",25.38%
COCCN(C)CC1CCCN1S(=O)(=O)Cc1ccccc1F (stereo not given),Percent Effect,"30.3 µM, […]",-13.31%
CC(=O)N1CCCC2(C1)CN(c1nncs1)CCO2.O=C(O)C(F)(F)F (stereo not given),Percent Effect,"30.3 µM, […]",42.05%
O=C(CCO)N1CCOC2(CCCN(C(=O)c3ccco3)C2)C1 (stereo not given),Percent Effect,"30 µM, 30.03 µM",-4.275%
O=C(c1ccco1)N1CCCC2(C1)CN(c1nncs1)CCO2 (stereo not given),Percent Effect,"30.3 µM, […]",54.73%
CO[C@@H]1CCN(S(=O)(=O)c2cccs2)[C@H]1Cc1cccnc1.O=C(O)C(F)(F)F,Percent Effect,"30.3 µM, […]",35.84%
Cc1cccc(C)c1OCC(=O)NS(=O)(=O)c1c(C)noc1C,Percent Effect,30 µM,12.57%
CC(C)S(=O)(=O)N1CCC(c2[nH]ncc2S(C)(=O)=O)C1 (stereo not given),Percent Effect,"30.3 µM, […]",-8.157%
COc1ccc(-c2cc(CN)ccc2F)c(OC)c1OC,Percent Effect,"30.3 µM, […]",-7.273%
COc1ccc(-c2ccccc2CCN)c(OC)c1OC,Percent Effect,"30.3 µM, […]",95.35%
COc1ccc(-c2ccccc2CN)c(OC)c1,Percent Effect,"30.3 µM, […]",18.4%
CC(C)N1CC[C@@H]2[C@H](COCC3CC3)CN(C)C(=O)[C@@H]2CC1.O=C(O)C(F)(F)F,Percent Effect,"30.3 µM, […]",9.802%
CS(=O)(=O)c1ccc(NC(=O)NCCC2=CCCCC2)cc1,Percent Effect,"30.3 µM, […]",16.41%
Cn1cc(C(NCc2ccc(F)cc2)c2cccc(F)c2)cn1 (stereo not given),Percent Effect,"30.3 µM, […]",7.526%
Cc1ccc(CNC(c2ccccc2)c2nccn2C)cc1C (stereo not given),Percent Effect,"30 µM, 30.03 µM",38.71%
COc1ccc(CNC(Cn2cncn2)c2ccccc2)cc1C (stereo not given),Percent Effect,"30.3 µM, […]",17.02%
Cc1ccc(CNC(CN2CCN(C)CC2)c2ccccc2)cc1 (stereo not given),Percent Effect,"30 µM, 30.03 µM",94.58%
O=C(NC(CN1CCCC1)c1ccccc1)c1c(O)cc(F)cc1F (stereo not given),Percent Effect,"30.3 µM, […]",5.752%
CNS(=O)(=O)c1cccc(C(C)NCc2ccc(F)c(F)c2)c1 (stereo not given),Percent Effect,"30.3 µM, […]",11.11%
Cc1ccc(CNC(=O)CN2CCN(CC(O)C3CC3)CC2)cc1.Cl.Cl (stereo not given),Percent Effect,"30 µM, 30.03 µM",31.99%
Cl.O=C(NCc1ccc(F)cc1)N1CCN(CC(O)C2CC2)CC1 (stereo not given),Percent Effect,"30.3 µM, […]",10.63%
Cc1ccc(CNC(c2ccccc2)c2nccn2C)cc1.Cl (stereo not given),Percent Effect,30 µM,-15.51%
O=C(O)C(F)(F)F.O=C1COC2(CCN(S(=O)(=O)C3CC3)CC2)CN1c1cccnc1,Percent Effect,"30.3 µM, […]",-7.696%
COc1ccc(C)nc1NC(=O)Cc1c(C)nn(C)c1C,Percent Effect,"30.3 µM, […]",1.753%
CC(C)NC(=O)c1ccc2nnc(C3CCN(S(C)(=O)=O)C3)n2c1 (stereo not given),Percent Effect,"30.3 µM, […]",33.79%
CC(Cn1cncn1)NC(=O)N1CC2(CCCC2)c2ccccc21 (stereo not given),Percent Effect,"30.3 µM, […]",3.028%
COc1ccc(C2CCCN2C(=O)NCCNc2ccccn2)cc1 (stereo not given),Percent Effect,"30.3 µM, […]",69.63%
COc1ccc(C2CCCN2C(=O)NCCCn2cccn2)cc1 (stereo not given),Percent Effect,"30.3 µM, […]",9.048%
COc1ccc(C2CCCN2C(=O)NCCNc2ncccn2)cc1 (stereo not given),Percent Effect,"30 µM, 30.03 µM",9.2%
CC(=O)c1cccc(-n2nc(C(C)=O)c(C(C)=O)c2C)c1,Percent Effect,"30.3 µM, […]",-0.2536%
COC[C@@]12CC[C@@H](N3CCOCC3)C[C@H]1CCN(c1ncccc1F)C2,Percent Effect,"30.3 µM, […]",25.63%
COC[C@@]12CC[C@@H](N3CCOCC3)C[C@H]1CCN(c1ncccc1C)C2,Percent Effect,"30.3 µM, […]",25.83%
COC[C@@]12CC[C@@H](N3CCOCC3)C[C@H]1CCN(c1ncccc1Cl)C2,Percent Effect,"30 µM, 30.03 µM",52.08%
CC(c1nccs1)N(C)C(=O)c1cc(CN(C)Cc2ccccc2)on1 (stereo not given),Percent Effect,"30.3 µM, […]",13.49%
Cc1cnn(CC2CCCN2C(=O)c2cc(Cl)ccc2F)c1 (stereo not given),Percent Effect,"30 µM, 30.03 µM",-5.128%
CC1CCC(N2Cc3nc(N)ncc3C2=O)CC1 (stereo not given),Percent Effect,"30.3 µM, […]",-33.84%
Nc1ncc2c(n1)CN(C1CCCC1)C2=O,Percent Effect,"30 µM, 30.03 µM",22.17%
CN1CCC(N2Cc3nc(N)ncc3C2=O)CC1,Percent Effect,"30.3 µM, […]",54.63%
CCC1=NN2C(=N)/C(=C\c3cccn3-c3ccc(Cl)cc3)C(=O)N=C2S1,Percent Effect,"30.3 µM, […]",-2.316%
CCN1C(=O)CC[C@@H]2[C@H]1CCN2S(=O)(=O)Cc1ccc(C)cc1,Percent Effect,"30.3 µM, […]",17.88%
Cl.Fc1ccccc1Cn1c(C2CCNCC2)cc2cccnc21,Percent Effect,"30.3 µM, […]",43.21%
Cl.Fc1cccc(F)c1Cn1c(C2CCNCC2)cc2cccnc21,Percent Effect,"30.3 µM, […]",57.89%
Cl.Fc1cccc(F)c1Cn1c(C2CCCNC2)cc2cccnc21 (stereo not given),Percent Effect,"30.3 µM, […]",-15.48%
Cc1nc(Nc2ncccn2)cc(C2CCN(CC(C)C)C2)n1 (stereo not given),Percent Effect,"30.3 µM, […]",2.022%
CN1CSC[C@H]1C(=O)N1CCN(Cc2cccc(F)c2)CC1,Percent Effect,"30.3 µM, […]",4.358%
Cc1csc(CN2CC(CO)Oc3ccccc32)n1 (stereo not given),Percent Effect,"30.3 µM, […]",-4.409%
COc1ccccc1OCCCN(C)c1cc(C)nc(N)n1,Percent Effect,"30.3 µM, […]",16.27%
Cc1cc(N(C)CC2COc3ccccc3O2)nc(C)n1 (stereo not given),Percent Effect,"30.3 µM, […]",59.02%
Cc1cc(N(C)CCCn2cccn2)nc(N)n1,Percent Effect,"30.3 µM, […]",27.03%
CN(Cc1nnnn1C1CC1)CC1COc2ccccc2O1 (stereo not given),Percent Effect,"30.3 µM, […]",4.21%
CN(Cc1nc(CC2CC2)no1)CC1COc2ccccc2O1 (stereo not given),Percent Effect,"30.3 µM, […]",-8.353%
CCN1CC(CN(C)c2cc(C)nc(N)n2)Oc2ccccc21 (stereo not given),Percent Effect,"30.3 µM, […]",84.12%
CN(CC1COc2ccccc2O1)C(=O)C1=NN(C)C(=O)CC1 (stereo not given),Percent Effect,"30.3 µM, […]",18.48%
Cc1cc(N(C)CC2COc3ccccc3O2)nc(N)n1 (stereo not given),Percent Effect,"30.3 µM, […]",51.06%
COc1ccccc1CNC(=O)N1CCCC(NS(C)(=O)=O)C1 (stereo not given),Percent Effect,"30 µM, 30.03 µM",-10.5%
Br.O=C(O)c1csc(NCCc2ccccc2)n1,Percent Effect,"30.3 µM, […]",-6.16%
CC(C)n1cnnc1CNC(=O)c1cnn(-c2ccccc2)c1,Percent Effect,"30.3 µM, […]",5.112%
Cc1cc(NC(=O)CN2CCOC(CN(C)C)C2)n(C)n1 (stereo not given),Percent Effect,"30.3 µM, […]",9.756%
Cc1nn(C)c(C)c1NC(=O)CN1CCOC(Cn2cccn2)C1 (stereo not given),Percent Effect,"30.3 µM, […]",7.584%
Cc1nn(C)c(C)c1NC(=O)CN1CCOC(CN(C)C)C1 (stereo not given),Percent Effect,"30.3 µM, […]",51.92%
CCC[C@@H]1CN(c2cncc(C(=O)N3CCOCC3)n2)C[C@H]1N(C)C,Percent Effect,"30.3 µM, […]",5.453%
FC(F)(F)CCc1ccnc(N2CCN(CCc3ccncc3)CC2)n1,Percent Effect,"30.3 µM, […]",-20.06%
NC(=O)c1cccc(CCNCc2cnc(-c3cccs3)s2)c1,Percent Effect,"30.3 µM, […]",8.667%
Cc1nn(C)c2ncnc(N3CCC(O)(CN4CCCC4)CC3)c12,Percent Effect,"30.3 µM, […]",8.338%
CC(=O)c1cn(CCC(=O)N[C@H](C(=O)O)C(C)C)c2ccccc12,Percent Effect,"30 µM, 30.03 µM",8.027%
CC[C@@H](C)[C@H](NC(=O)CCn1cc(C(C)=O)c2ccccc21)C(=O)O,Percent Effect,"30.3 µM, […]",56.09%
CC(=O)c1cn(CCC(=O)N[C@@H](CC(C)C)C(=O)O)c2ccccc12,Percent Effect,"30.3 µM, […]",32.27%
CCC1=N[C@@]2(CC[C@@H]3CN(CC4CC4)C[C@@H]32)C(=O)N1C.O=C(O)C(F)(F)F,Percent Effect,"30 µM, 30.03 µM",21.68%
Cc1ccc2cccc(S(=O)(=O)N(C)C3CCCN(C)C3)c2n1 (stereo not given),Percent Effect,"30.3 µM, […]",25.11%
CN(C1CCCN(c2ccccn2)C1)S(C)(=O)=O (stereo not given),Percent Effect,"30.3 µM, […]",25.41%
CN1CCCC(N(C)S(=O)(=O)c2cccc3ncccc23)C1 (stereo not given),Percent Effect,"30.3 µM, […]",59.16%
O=C(CNc1cc(-n2cnnn2)ccc1F)NCc1ccccc1,Percent Effect,"30.3 µM, […]",43.45%
CCOc1ccccc1CCN1Cc2ncccc2C1=O,Percent Effect,"30.3 µM, […]",-1.003%
Cc1nn(C)c(Cl)c1C1CCCN1c1ncnc2sccc12 (stereo not given),Percent Effect,"30 µM, 30.03 µM",51.25%
Cc1nn(C)c(C)c1C1CCCN1c1ncnc2sccc12 (stereo not given),Percent Effect,"30.3 µM, […]",33.23%
COc1c(C2CCCN2c2ncnc3sccc23)c(C)nn1C (stereo not given),Percent Effect,"30.3 µM, […]",26.6%
CC(=O)C(Cc1ccccc1)NC(=O)CSc1nccn1C1CC1 (stereo not given),Percent Effect,"30.3 µM, […]",7.269%
Cc1noc(C)c1CN1CCN(CC2CC2)c2ncccc2C1.O=C(O)C(F)(F)F.O=C(O)C(F)(F)F,Percent Effect,"30 µM, 30.03 µM",23.02%
Cc1noc(C)c1CN1CCO[C@H]2CN(C(=O)C3CCOCC3)C[C@H]21.O=C(O)C(F)(F)F,Percent Effect,"30.3 µM, […]",32.17%
CCC(=O)N1CCC2(CCN(Cc3cccc(F)c3)CC2)CC1.O=C(O)C(F)(F)F,Percent Effect,"30.3 µM, […]",2.147%
CC(=O)N1CCC2(CCN(Cc3cccc(F)c3)CC2)CC1.O=C(O)C(F)(F)F,Percent Effect,"30.3 µM, […]",20%
Cc1noc(C)c1CN1CCN(Cc2ccncc2)c2ncccc2C1.O=C(O)C(F)(F)F.O=C(O)C(F)(F)F.O=C(O)C(F)(F)F,Percent Effect,"30 µM, 30.03 µM",-14.87%
Cc1noc(C)c1CN1CCN(Cc2cccnc2)c2ncccc2C1.O=C(O)C(F)(F)F.O=C(O)C(F)(F)F.O=C(O)C(F)(F)F,Percent Effect,"30.3 µM, […]",57.48%
Cc1noc(C)c1CN1CCO[C@H]2CN(Cc3ccc(F)cc3)C[C@H]21.O=C(O)C(F)(F)F.O=C(O)C(F)(F)F,Percent Effect,"30.3 µM, […]",23.07%
Cc1noc(C)c1CN1CCC2(CCN(Cc3cccc(F)c3)CC2)C1.O=C(O)C(F)(F)F.O=C(O)C(F)(F)F,Percent Effect,"30.3 µM, […]",59.23%
Cc1noc(C)c1CN1CCO[C@H]2CN(Cc3cccc(F)c3)C[C@H]21.O=C(O)C(F)(F)F.O=C(O)C(F)(F)F,Percent Effect,"30.3 µM, […]",56.73%
Cc1ccc(-c2nc(C(=O)N(C)CC(=O)N(C)C)cs2)c(C)c1,Percent Effect,"30.3 µM, […]",-31.91%
CCS(=O)(=O)N1CCC(NCC2CNc3cc(C)nn3C2)CC1 (stereo not given),Percent Effect,"30.3 µM, […]",-7.273%
CC(=O)N1CC(=O)N(c2ccsc2)CC12CCN(Cc1ccoc1)C2 (stereo not given),Percent Effect,"30.3 µM, […]",14.63%
CC1CN(C)CCN1C(=O)c1ccn(-c2cccc(F)c2)n1 (stereo not given),Percent Effect,30 µM,3.559%
CCc1nnc(CNC2CCc3nc(C(C)C)nn3C2)o1 (stereo not given),Percent Effect,"30.3 µM, […]",-6.024%
Cc1csc(-c2cccc(NC(=O)N3CCOCC3)c2)n1,Percent Effect,"30.3 µM, […]",24.69%
Cc1csc(-c2ccc(NC(=O)N3CCOCC3)cc2)n1,Percent Effect,"30.3 µM, […]",-0.9004%
Cc1csc(NC(=O)c2ccc(NC(=O)N3CCOCC3)cc2)n1,Percent Effect,"30.3 µM, […]",69.81%
